This excerpt belongs to a sample that is enriched for hits.
Pf Dd2 growth = Plasmodium falciparum Dd2 growth inhibition; P. falciparum Dd2 growth, SYBR Green, 72 h; Potency, µM (titrated, usually from 28.9 µM), actives largely listed as inhibitors; actives 4.3% (n = 120,000); AID 1347417; active = well fitted inhibition curve with a large enough effect; note: nearly all actives have a fitted effect of over 65% in size
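Infected erythrocytes (Dd2, 0.3% parasitemia, 2.5% hematocrit final) are added to compound in RPMI-1640/Albumax II medium, grown 72 h at 37C in low oxygen, then lysed with saponin/Triton-X containing SYBR Green and read by fluorescence.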
Large screens that a line does not name were inactive.

COc1cccc(CNC(=O)c2ccc3oc(=O)n(Cc4ccccc4)c3c2)c1	none
CCOc1cccc(-c2nc(C3CCOC3)no2)c1 (stereo not given)	none
CN(Cc1cccc(F)c1)Cc1ccccc1C(F)(F)F	none
COCCN(C)C[C@H]1C[C@H](CO)CN(C(=O)c2ccc(OC)c(F)c2)C1	none
COc1ccc(NC(=O)CC2CCCCN(C)C2=O)cc1OC (stereo not given)	none
COc1cc(OC)cc(-c2cc3nc(C)c(CCC(=O)Nc4ccccc4OC)c(C)n3n2)c1	none
COc1ccc(CN2C(=O)N(c3cccc(C(F)(F)F)c3)C(=O)[C@@H]3[C@H]2CCN3C(=O)C(C)(C)C)cc1	none
O=C1NCCN2CC3(CCN(S(=O)(=O)c4cccc5cccnc45)CC3)CC12 (stereo not given)	none
Cc1ccc(-n2ncc(C(=O)NCCN3CCCC3)c2C2CCN(C(=O)OC(C)(C)C)CC2)cc1C	none
Cc1ccsc1CN1CCc2nc(N3CCN(C)CC3)[nH]c(=O)c2CC1	none
CCc1cc(=O)n(CC(=O)Nc2cccc(Cl)c2C)c(N2CCOCC2)n1	none
O=C1CN(Cc2ccc(-c3ccsc3)cc2)CCN1c1cc(Cl)ncn1	none
O=c1c2cn[nH]c2nc(SCc2cccc(Br)c2)n1-c1ccc(Cl)cc1	none
CCCn1c2ccccc2c2cnn(CC(=O)NC(C)CC)c(=O)c21 (stereo not given)	none
O=C1[C@H]2CN(Cc3ccc(F)c(Cl)c3)C[C@H]2C(=O)N1Cc1ccc2c(c1)OCO2	none
c1cncc(CN2CCC[C@H]2c2nc(-c3ccc(-n4ccnc4)nc3)no2)c1	Pf Dd2 growth 8.9µM
COc1cc2c(cc1OC)C(CC(=O)O)N(C(=O)Nc1cc(OC)c(OC)c(OC)c1)CC2 (stereo not given)	none
COC(=O)c1ccc2nc(C[C@@H]3C[C@@H](C(C)C)[C@H](CNC(=O)CC4(CC(=O)O)CCCC4)C=C3C)[nH]c2c1	none
Cc1ccc(NC(=O)N2CCc3c(C(=O)NCCc4ccccn4)cccc32)cc1	none
COc1ccc(CCNC(=O)c2ccc3c(c2)N(Cc2cccc(C)c2)C(=O)c2ccccc2S3(=O)=O)cc1OC	none
CN1CCCC2(CCN(C(=O)c3sccc3S(N)(=O)=O)C2)C1=O (stereo not given)	none
O=C(NCC1CN(C(=O)Cc2cccc(Cl)c2)CC12CN(c1ccccc1)C2)C1CC1 (stereo not given)	Pf Dd2 growth 8.91µM
CCOCCn1cc(C2CCN(S(=O)(=O)c3ccc(Cl)cc3Cl)CC2)c2ccccc21	none
COc1cc2c(cc1OC)C(CNC(=O)CC(C)C)N(C(=O)Nc1cccc(F)c1)CC2 (stereo not given)	none
CCCCCNC(=O)Cc1csc2nc(C)c(-c3cc(C)n(-c4ccccc4CC)n3)c(=O)n12	none
COC(=O)[C@@H]1Cc2c([nH]c3ccccc23)[C@H]2C[C@H](NCCO)C[C@@H](c3ccccc3)N21	none
CCn1ccnc1CN1CC[C@H](N2CCN(C)CC2)[C@H](CCC(=O)O)C1	none
CC(C)(C)OC(=O)N1CCC(c2c(C(=O)NCc3ccco3)cnn2-c2ccccc2)CC1	Pf Dd2 growth 10µM
O=C(O)C[C@@H]1CCN(C(=O)Cc2ccccc2)C[C@@H]1CCN1CCC[C@H]1C(=O)O	none
COc1cccc(N2CCN(c3nc4ccc(C(=O)c5ccccc5)cc4n4c(C)nnc34)CC2)c1	Pf Dd2 growth 6.3µM
COc1ccc(Cl)cc1NC(=O)c1nnn(Cc2cccc(C(F)(F)F)c2)c1N	none
Cc1noc(C2CCCN2C(=O)c2cccc(CC3CCNCC3)c2)n1 (stereo not given)	none
COc1ccc(-c2nc(C(C)C)nc3c2CCN(C(=O)c2ccccc2)CC3)cc1	none
CCOC(=O)c1ccc(NC(=O)CCc2c(C)nc3cc(-c4ccc(OC)cc4OC)nn3c2C)cc1	Pf Dd2 growth 5.01µM
CN1CC(=O)N(c2ccccc2F)Cc2c1ncnc2N1CCC(c2ccccc2)CC1	none
N#Cc1ccc(C(=O)NC2CCN(c3cc(-c4ccc(Cl)cc4)[nH]n3)C2)cc1 (stereo not given)	Pf Dd2 growth 7.9µM
Cc1noc(-c2cn(C3CCN(C(=O)c4cccc(Cl)c4)CC3)nn2)n1	none
CCOCCOc1cccc(C(=O)N2CCC3(CCNCC3)CC2)c1	none
CCc1ccccc1NC(=O)C1CCCN(S(=O)(=O)c2cccc3nsnc23)C1 (stereo not given)	none
CCCCOCCCNC(=O)c1c(C)noc1-c1ccc(OC(F)(F)F)cc1	none
O=S(=O)(Cc1ccccc1F)N1CCC(C2CCNC2)CC1 (stereo not given)	none
CC(=O)N1Cc2ccccc2CC2(CCCN2CC2CCCC2)C1 (stereo not given)	Pf Dd2 growth 10µM
O=C1NCCCCCCN(Cc2ccncc2)[C@@H]2CN(S(=O)(=O)c3ccc4c(c3)CCC4)CC[C@H]12	Pf Dd2 growth 2.8µM
COC(=O)CNC(=O)c1nc(-c2cc(Cl)cc(Cl)c2)c2ccccn12	none
COc1ccc(CC(=O)NC2CCN(c3cc(-c4ccc(Cl)cc4)[nH]n3)C2)cc1OC (stereo not given)	Pf Dd2 growth 7.9µM
COc1ccc2[nH]c3c(c2c1)CCN(C)C31CCN(C(=O)c2ccsc2)CC1	none
Cn1cc(Cl)cc1C(=O)N1CCC2(CCCN(C3CCCC3)C2=O)C1 (stereo not given)	none
COc1cccc(CN2CCOC3(CCN(Cc4ccc(C#N)cc4)CC3)C2=O)c1	none
COC(=O)c1ccc(CSc2nc3c([nH]c4ccccc43)c(=O)n2-c2ccc(OC)cc2)o1	none
COc1cccc(CC(=O)N2CCC3(CC2)NC(=O)N(c2ccc(F)cc2)N3)c1	none
CC(=O)Nc1ccc(CN2C[C@@H](F)[C@@H](OCc3nc4cc(C)c(C)cc4[nH]3)C2)cc1	Pf Dd2 growth 11.2µM
COc1ccc(C(C)NC(=O)COc2ccc(NC(C)=O)cn2)cc1OC (stereo not given)	none
Cc1ccc(-c2cc3c(=O)n(CCNC(=O)c4cccc(Cl)c4)ccn3n2)c(C)c1	none
O=C(CCc1ccccc1)NCc1nnc2ccc(-c3ccccc3)nn12	none
CC(C)NC(=O)c1cnc2c(c1)N(C(=O)Cc1ccc(C(C)C)cc1)CCC2	none
CS(=O)(=O)c1ccc(OCC2(CNC(=O)c3ccno3)C[C@@H](O)[C@@H](O)C2)cc1 (stereo not given in full)	none
Cc1cnc(C2CCN(S(=O)(=O)c3ccccc3)C2)n1C(C)C (stereo not given)	Pf Dd2 growth 3.98µM
Cc1cccc(CN2CCOc3c(O)cc(-c4ccccc4C)cc3C2)n1	Pf Dd2 growth 8.91µM
COc1ccc(NC(=O)N2CCc3c(C(=O)N(C)Cc4ccco4)cccc32)cc1	none
Cc1cc2cc(-c3c(C)noc3C)nc(NC3CCN(C)CC3)c2o1	Pf Dd2 growth 10µM
CCOC(=O)C1CCCN(S(=O)(=O)c2ccc3c(c2)oc(=O)n3C)C1 (stereo not given)	none
O=C([C@@H]1C[C@H](F)CN1C(=O)c1ccccc1)N1CCOCC1	none
CC(C)(C)CC(=O)N[C@H]1C[C@@](O)(C(=O)NCC(N)=O)C[C@@H](O)[C@@H]1O	none
O=c1c2c(CO)c(-c3ccc(F)cc3)nn2ccn1Cc1cccc(C(F)(F)F)c1	none
O=C1NC(C(=O)N2CCOCC2)CN1Cc1ccccc1 (stereo not given)	none
Cc1ccc(CN2CCCN(Cc3ccncc3)C(c3ccccc3)CC(=O)NCC2)o1 (stereo not given)	Pf Dd2 growth 1.8µM
N#CC1CCN(C(=O)c2nc(-c3ccc(F)cc3)c3cnccn23)CC1	none
Cc1cnn(C2(C(=O)O)CCN(C(=O)c3cc(C)nc(C)n3)CC2)c1	none
CCOC(=O)c1c(C)n(-c2ccccc2)c2ccc(OC(=O)c3c(F)cccc3F)cc12	none
O=C(N1CCOCC1)N1CCn2c(nnc2C2CCNCC2)C1	none
COc1ccc(C(=O)N[C@@H]2CN(C3CCOCC3)C[C@H]2CN(C)C)c(C)c1	none

Compound activity deposited in PubChem BioAssay by National Center for Advancing Translational Sciences (NCATS).
